Compound activity from PubChem.
TGFb SMAD3 inh = inhibitors of TGF-b signaling. HepG2 CAGA-GFP TGF-b/SMAD3 reporter, GFP fluorescence, 18 h; TGF-beta stimulated, 500 pg/mL final. actives 1.2% (n = 410,000). AID 588855. Potency, µM (series often up to 46.1 µM), for inactives: at the highest dose activity, negative = inhibition, hits mostly inhibitors; further: potency means the concentration at half of the fitted maximal effect; on the % scale 0 is the no-effect control and ±100 the full control effect; nearly all actives have a fitted effect of over 65% in size
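First, reporter cells (HEPG2 CAGA-GFP) rested 2 h at 37 degrees C. Next, compounds were pinned in and TGF-beta added to 500 pg/mL final. After 18 h, GFP was imaged per cell and summed per well.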
HepG2 viability = HepG2 cytotoxicity, counter-screen for TGF-b inhibitors; HepG2 CAGA-GFP viability, ATP luminescence, 18 h; Potency, µM (top dose mostly 46.1 µM), for inactives: at the highest dose activity change, negative = cytotoxicity, usual class: cytotoxic; actives 0.76% (n = 410,000); AID 588856; further: potency means the concentration at half of the fitted maximal effect
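HepG2 CAGA-GFP cells (1000/well, DMEM with 1% FBS) received compound, then TGF-beta at 500 pg/mL final, and were incubated 18 hours at 37 degrees C. Viability was read by CellTiter-Glo luminescence. Media-only wells were set as complete cell-killing and DMSO as no toxicity.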
S2 tox = reduces viability in counter-screen for ATXN expression inhibitors. S2 cells (HEK-293 line with an ATXN2-luciferase reporter) viability, CellTiter-Fluor protease fluorescence, 24 h. Potency, µM (titrated, usually from 56.7 µM), usual class: cytotoxic. actives 0.49% (n = 400,000). AID 651635; further: potency means the concentration at half of the fitted maximal effect; nearly all actives have a fitted effect of over 40% in size
IL-1B inflam inh = blocks inflammasome-driven IL-1 beta release; THP-1 LPS/ATP IL-1B secretion, AlphaLISA, 16 h; stronger effect = lower value; activity change, % at 57.5 µM; actives 4.7% (n = 360,000); AID 743279; in the data active means activity change below about -50%; inconclusive means mostly about -30% to -49%; further: on the % scale 0 is the no-effect control and ±100 the full control effect
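Secreted IL-1B measured by AlphaLISA bead assay after 16 h compound exposure of THP-1 cells; compounds (final up to 57.5 uM) added 1 h before LPS (250 ng/mL) and ATP (1.25 mM) stimulation; lower signal means less secretion.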
ATXN2 expr inh = ATXN2 expression inhibition; AID 1745845; HEK-293 ATXN2-luciferase reporter, luminescence, 24 h; Potency, µM (doses to about 57 µM), for the others: at the top dose activity change, negative = inhibition, hits mostly inhibitors; actives 0.72% (n = 360,000); further: potency means the concentration at half of the fitted maximal effect; on the % scale 0 is the no-effect control and ±100 the full control effect; nearly all actives have a fitted effect of over 55% in size
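ATXN2-luciferase reporter cells (luciferase flanked by upstream and downstream ATXN2 gene portions) were treated 24 h at 37 °C with compounds at up to 57 uM. SteadyGlo luminescence gave expression; GF-AFC fluorescence gave viability.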
* = called active by the depositor; i = inactive; ? = inconclusive; . = not tested or not shown; [ ] = another dose, or the depositor's remark. Most compounds without a hit are left out; they make up all but 5.7% or so of the library. Unless noted, the call rests on the fitted dose curve; in most records, active means well fitted curve in the direction sought with a large enough effect; inconclusive means small, poorly fitted or top-dose-only effect, or another doubt; inactive means no such curve, though single readings can be large; an effect the other way counts as inactive or inconclusive.

SMILES | TGFb SMAD3 inh | HepG2 viability | S2 tox | IL-1B inflam inh | ATXN2 expr inh
CCN(CC)S(=O)(=O)c1ccc(N/N=C/c2cc(OC)c(OC)cc2OC)nc1 | 0.4% | -4.5% | i | 25.8 | -7.1%
Cc1ccc(-c2n[nH]c3c2C(c2ccccc2Cl)N(c2ccc(C(=O)O)cc2)C3=O)cc1 (stereo not drawn) | ? | 4.3% | ? | . | ?
CCS(=O)(=O)NCc1c(C)ncc2c1CCN(C(=O)c1ccc(F)cc1)C2 | . | . | i | . | .
C#CCN(C[C@H]1[C@H](OC(=O)NCc2ccc(OC)c(OC)c2)[C@H](OC(=O)NCc2ccc(OC)c(OC)c2)C[C@@H](C(=O)OC)[C@H]1C(=O)OC)S(=O)(=O)c1ccc(C)cc1 | 8.1% | 2.9% | i | -13.6 | -5.4%
Cc1ccccc1N(C(=O)Cn1nnc(-c2cccs2)n1)C(C(=O)NCCC(C)C)c1ccco1 (stereo not drawn) | ? | -4.5% | i | -50.9* | -6.8%
CC(C)C[C@H](NC(=O)[C@@H](COC(C)(C)C)NC(=O)[C@H](Cc1ccc(O)cc1)NC(=O)[C@H](CO)NC(=O)[C@H](Cc1c[nH]c2ccccc12)NC(=O)[C@H](Cc1cnc[nH]1)NC(=O)[C@@H]1CCC(=O)N1)C(=O)N[C@@H](CCCN=C(N)N)C(=O)N1CCC[C@H]1C(=O)NNC(N)=O | . | . | i | . | .
COc1cc(OC)nc(Nc2nc(C(N)Cc3ccccc3)cs2)n1 (stereo not drawn) | ? | -62.5% | i | 0.0 | -9.8%
CN(c1ccccc1)S(=O)(=O)c1cccc(NC(=O)c2ccc3ncsc3c2)c1 | ? | -10.1% | ? | -69.0* | ?
Cc1cccc(CN2CCC(C(=O)Nc3cccc(-c4cccc(F)c4)c3)CC2)n1 | ? | -38.2% | i | ? | ?
CCCC1([C@H](O)C/C=C/[C@H]2[C@H](O)CC(=O)[C@@H]2CCCCCCC(=O)OC)CCC1 | . | . | 35.5µM* | . | .
Cc1cccnc1Nc1nc(-c2ccc(O)cc2)cs1 | ? | -32.9% | i | ? | 113.6%
CCCCC(C)Sc1nc2c([nH]1)c(=S)n(C)c(=O)n2C (stereo not drawn) | ? | 2.5% | ? | -99.2* | -28.1%
NC(=O)CSc1nc2c(c(=O)n1-c1ccccc1)C1(CCCCC1)Cc1ccccc1-2 | -20.7% | -2.3% | ? | -53.2* | 0.0%
Cc1nc2c(C)cccc2cc1C(=O)N/N=C/c1cccnc1 | 11.9% | -27.6% | i | -66.9* | 1.6%
CCOC(=O)C1(CCOc2ccccc2)CCN(Cc2ccc(F)c(OC)c2)CC1 | ? | -50.1% | i | -88.5* | ?
Cc1ccc(Nc2cc(C)nn2-c2nc(C)cc(=O)[nH]2)cc1 | 2.24µM* | -27.3% | 2µM* | -110.3* | 1.12µM*
COc1cc(N(C)C)c(OC)cc1/C=C/c1ccnc2ccccc12 | 36.5% | -34.8% | . | . | .
O=C(CSC1=NCCS1)NC(c1ccccc1)c1ccccc1 | -2.1% | -4.8% | i | -72.5* | -2.6%
COC(=O)C1=C(C)NC(C)=C(C(=O)OCCN2CCN(C(c3ccccc3)c3ccccc3)CC2)C1c1cccc([N+](=O)[O-])c1 (stereo not drawn) | . | . | ? | . | 14.1µM*
C=CC[n+]1c(/C=C/c2ccc(OC(C)=O)c(OC)c2)ccc2ccccc21 | -4.7% | -56.5% | 15.8µM* | -98.6* | .
CSc1ccc(CNC(=O)c2cc3c(=O)n(Cc4ccco4)ccc3nc2C)cc1 | 11.2µM* | -42.9% | . | . | .
COc1ccccc1-c1nnc(SC(C(=O)c2c[nH]c3ccccc23)c2ccccc2)n1C (stereo not drawn) | ? | -24.2% | i | -51.2* | .
COc1ccc(NC(=O)C(c2ccc(OC)cc2)N(C)C(=O)CC2NC(=O)NC2=O)cc1 (stereo not drawn) | -7.8% | -23.5% | i | 12.8 | 6.7%
COc1ccc(OC)c(C2C=C(c3ccc(C)c(C)c3)Nc3nnnn32)c1 (stereo not drawn) | 0.0% | -7.9% | i | 22.3 | -28.2%
O=C1C(=O)N(CCS(=O)(=O)c2ccccc2)c2ccc(Cl)cc21 | 22.4µM* | -105.9% | i | 0.0 | -14.5%
COC(=O)C1=C(\O)CCCC/C=C\1C(=O)O | 14.0% | 2.82µM* | i | 7.8 | 12.6%
O=C(CNC(=O)C1CCCCC1)OCC(=O)c1ccccc1 | 0.4% | -3.5% | . | . | .
Cc1ccccc1OCCNc1cc(N2CCN(CCO)CC2)ccc1[N+](=O)[O-] | -8.6% | -34.8% | ? | -76.3* | -20.2%
COCCN(Cc1cc2cc3c(cc2nc1Cl)OCO3)C(=O)Nc1ccc(F)cc1 | -4.0% | -21.7% | i | -70.9* | -20.5%
Cc1nnc2c(N3CCN(c4ccc(F)cc4)CC3)nc3ccc(C(=O)c4ccccc4)cc3n12 | 0.0% | 0.3% | . | . | .
